Source: the supplement of paper PMC11732987, “Enantioselective OTUD7B fragment discovery through chemoproteomics screening and high-throughput optimisation” (Communications Chemistry, 2025)
A number with no mark means an inactive call.

Columns and labels:
Experiment in all cases: log2 ratio of Biotin-Ahx-Ub-VS probe labelling (fragment/DMSO); higher = less target engagement (more negative = stronger competition), active = hit call of the paper (q ≤ 0.05, log2 ratio ≤ -1)
Details in all cases: compound concentration: 200 uM; treatment time: 3 h
[1] = target: T1, ALG13 (UniProt Q9NP73)
T1 sequence (whole entry): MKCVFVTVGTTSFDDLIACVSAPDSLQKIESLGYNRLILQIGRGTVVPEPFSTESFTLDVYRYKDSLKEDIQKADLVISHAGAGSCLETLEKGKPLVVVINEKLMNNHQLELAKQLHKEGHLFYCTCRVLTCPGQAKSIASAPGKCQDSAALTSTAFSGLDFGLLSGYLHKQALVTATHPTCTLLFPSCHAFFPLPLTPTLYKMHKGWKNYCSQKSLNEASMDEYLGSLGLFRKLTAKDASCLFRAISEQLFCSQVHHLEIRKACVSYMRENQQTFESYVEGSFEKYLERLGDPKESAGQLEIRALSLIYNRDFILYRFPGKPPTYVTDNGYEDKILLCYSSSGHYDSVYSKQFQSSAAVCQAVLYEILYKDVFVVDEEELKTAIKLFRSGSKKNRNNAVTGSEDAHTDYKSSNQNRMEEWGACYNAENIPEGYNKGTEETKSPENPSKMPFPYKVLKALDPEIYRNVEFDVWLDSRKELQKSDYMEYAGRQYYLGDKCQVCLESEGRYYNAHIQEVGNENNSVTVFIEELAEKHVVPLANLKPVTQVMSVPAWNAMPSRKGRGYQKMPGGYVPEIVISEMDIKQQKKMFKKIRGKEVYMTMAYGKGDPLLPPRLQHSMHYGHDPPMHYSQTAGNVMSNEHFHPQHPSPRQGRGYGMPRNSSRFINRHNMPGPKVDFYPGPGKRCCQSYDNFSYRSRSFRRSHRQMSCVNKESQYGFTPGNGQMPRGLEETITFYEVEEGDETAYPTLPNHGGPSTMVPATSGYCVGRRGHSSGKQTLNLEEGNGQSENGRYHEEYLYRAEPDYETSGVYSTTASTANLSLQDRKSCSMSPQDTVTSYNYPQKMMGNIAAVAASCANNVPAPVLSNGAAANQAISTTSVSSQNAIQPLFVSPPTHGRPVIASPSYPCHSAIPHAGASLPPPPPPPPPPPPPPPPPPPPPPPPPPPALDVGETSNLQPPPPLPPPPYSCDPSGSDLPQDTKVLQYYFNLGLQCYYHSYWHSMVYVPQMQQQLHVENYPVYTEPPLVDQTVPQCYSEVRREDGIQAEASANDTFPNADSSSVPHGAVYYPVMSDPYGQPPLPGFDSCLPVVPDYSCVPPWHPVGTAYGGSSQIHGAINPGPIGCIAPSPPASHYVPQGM
Method in brief: (§1)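 Fragment (200 µM) or vehicle was incubated for 3 h with triplicate HEK293T lysate samples of 495 µg, which were then treated with Biotin-Ahx-Ub-VS at 0.5 µM final for 1 h. Labelled DUBs were enriched on NeutrAvidin, digested with LysC and trypsin, and analysed by diaPASEF LC-MS/MS. Values are average log2 fragment/vehicle ratios from an unpaired t-test on global-median-normalised Spectronaut label-free quantities, using proteins with ≥2 unique peptides.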

[2] = target: ATXN3 (UniProt P54252)
Method in brief: as §1

[3] = target: T2, BAP1 (UniProt Q92560)
T2 sequence (whole entry): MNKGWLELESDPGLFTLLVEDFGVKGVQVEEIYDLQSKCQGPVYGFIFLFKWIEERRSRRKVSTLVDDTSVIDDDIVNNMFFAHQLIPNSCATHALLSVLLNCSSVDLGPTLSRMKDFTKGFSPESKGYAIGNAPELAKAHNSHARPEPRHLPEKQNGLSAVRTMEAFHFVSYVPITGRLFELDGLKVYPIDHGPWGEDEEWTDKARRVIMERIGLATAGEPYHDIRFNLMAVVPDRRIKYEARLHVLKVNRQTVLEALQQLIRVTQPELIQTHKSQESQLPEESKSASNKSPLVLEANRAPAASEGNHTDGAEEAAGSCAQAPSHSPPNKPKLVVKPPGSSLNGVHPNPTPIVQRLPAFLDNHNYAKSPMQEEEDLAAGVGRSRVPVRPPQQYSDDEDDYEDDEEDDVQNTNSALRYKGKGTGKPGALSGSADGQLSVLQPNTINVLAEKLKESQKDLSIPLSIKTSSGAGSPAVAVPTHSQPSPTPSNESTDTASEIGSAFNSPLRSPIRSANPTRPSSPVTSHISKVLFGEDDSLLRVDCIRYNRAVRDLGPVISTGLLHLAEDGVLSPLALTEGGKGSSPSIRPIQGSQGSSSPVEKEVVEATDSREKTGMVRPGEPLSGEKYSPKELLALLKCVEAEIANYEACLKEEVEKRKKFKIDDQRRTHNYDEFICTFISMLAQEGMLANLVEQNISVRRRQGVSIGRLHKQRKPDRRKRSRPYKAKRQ
Method in brief: as §1

[4] = target: EIF3F (UniProt O00303)
Method in brief: as §1

[5] = target: EIF3H (UniProt O15372)
Method in brief: as §1

[6] = target: T3, FAM105A (UniProt Q9NUU6)
T3 sequence (whole entry): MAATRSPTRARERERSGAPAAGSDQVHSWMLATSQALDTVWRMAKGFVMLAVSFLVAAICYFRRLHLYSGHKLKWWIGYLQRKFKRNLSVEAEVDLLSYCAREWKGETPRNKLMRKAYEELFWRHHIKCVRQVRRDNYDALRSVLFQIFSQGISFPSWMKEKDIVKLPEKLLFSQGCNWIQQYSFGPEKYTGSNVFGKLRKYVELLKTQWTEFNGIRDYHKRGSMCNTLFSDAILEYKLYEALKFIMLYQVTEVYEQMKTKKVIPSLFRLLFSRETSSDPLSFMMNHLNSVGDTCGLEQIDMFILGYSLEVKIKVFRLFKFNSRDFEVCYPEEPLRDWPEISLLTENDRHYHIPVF
Method in brief: as §1

[7] = target: OTUB1 (UniProt Q96FW1)
Method in brief: as §1

[8] = target: T4, OTUD4 (UniProt Q01804)
T4 sequence (whole entry): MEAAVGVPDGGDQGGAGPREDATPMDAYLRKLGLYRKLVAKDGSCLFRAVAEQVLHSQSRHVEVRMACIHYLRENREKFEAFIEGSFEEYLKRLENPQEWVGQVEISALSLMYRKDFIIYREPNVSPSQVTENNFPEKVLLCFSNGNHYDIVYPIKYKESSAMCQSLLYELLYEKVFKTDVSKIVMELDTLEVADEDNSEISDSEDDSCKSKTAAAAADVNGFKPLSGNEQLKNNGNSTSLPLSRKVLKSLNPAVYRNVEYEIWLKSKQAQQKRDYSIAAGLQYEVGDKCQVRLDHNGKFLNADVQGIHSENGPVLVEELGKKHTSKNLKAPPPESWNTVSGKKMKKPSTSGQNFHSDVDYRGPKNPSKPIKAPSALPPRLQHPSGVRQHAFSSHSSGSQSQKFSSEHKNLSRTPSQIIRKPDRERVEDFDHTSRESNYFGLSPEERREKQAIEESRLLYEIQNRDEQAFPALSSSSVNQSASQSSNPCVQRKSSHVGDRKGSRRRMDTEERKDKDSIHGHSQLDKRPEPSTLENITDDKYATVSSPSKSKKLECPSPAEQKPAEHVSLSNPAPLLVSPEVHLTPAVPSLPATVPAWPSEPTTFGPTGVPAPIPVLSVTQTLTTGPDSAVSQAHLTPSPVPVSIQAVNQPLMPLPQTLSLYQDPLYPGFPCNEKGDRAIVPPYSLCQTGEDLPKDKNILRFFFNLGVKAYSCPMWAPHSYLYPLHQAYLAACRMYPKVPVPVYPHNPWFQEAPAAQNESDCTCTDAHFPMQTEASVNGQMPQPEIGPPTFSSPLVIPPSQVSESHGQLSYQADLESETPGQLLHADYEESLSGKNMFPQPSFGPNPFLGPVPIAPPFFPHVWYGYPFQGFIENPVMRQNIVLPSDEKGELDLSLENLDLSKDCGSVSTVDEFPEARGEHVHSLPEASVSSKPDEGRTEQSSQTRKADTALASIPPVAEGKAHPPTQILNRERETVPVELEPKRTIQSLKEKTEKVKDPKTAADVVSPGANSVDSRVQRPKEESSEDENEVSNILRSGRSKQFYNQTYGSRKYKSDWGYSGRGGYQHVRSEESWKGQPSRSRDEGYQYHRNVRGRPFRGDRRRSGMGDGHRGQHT
Method in brief: as §1

[9] = target: T5, OTUD5 (UniProt Q96G74)
T5 sequence (whole entry): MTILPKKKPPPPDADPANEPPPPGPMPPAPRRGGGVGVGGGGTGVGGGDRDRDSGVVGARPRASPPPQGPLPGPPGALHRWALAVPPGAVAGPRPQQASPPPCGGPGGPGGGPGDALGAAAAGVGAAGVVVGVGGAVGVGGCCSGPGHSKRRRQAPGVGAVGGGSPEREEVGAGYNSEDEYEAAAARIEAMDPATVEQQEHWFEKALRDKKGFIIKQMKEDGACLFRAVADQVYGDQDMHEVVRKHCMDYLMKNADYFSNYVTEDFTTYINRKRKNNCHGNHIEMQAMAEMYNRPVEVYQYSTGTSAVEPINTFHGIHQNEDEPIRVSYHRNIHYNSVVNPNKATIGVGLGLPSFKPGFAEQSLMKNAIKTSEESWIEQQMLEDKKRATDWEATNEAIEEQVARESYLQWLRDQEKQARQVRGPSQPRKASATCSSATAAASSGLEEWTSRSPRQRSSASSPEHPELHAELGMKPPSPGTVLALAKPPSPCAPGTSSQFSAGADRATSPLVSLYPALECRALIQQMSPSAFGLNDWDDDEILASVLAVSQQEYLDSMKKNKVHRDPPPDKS
Method in brief: as §1

EIF3H, sequence (O15372 whole entry): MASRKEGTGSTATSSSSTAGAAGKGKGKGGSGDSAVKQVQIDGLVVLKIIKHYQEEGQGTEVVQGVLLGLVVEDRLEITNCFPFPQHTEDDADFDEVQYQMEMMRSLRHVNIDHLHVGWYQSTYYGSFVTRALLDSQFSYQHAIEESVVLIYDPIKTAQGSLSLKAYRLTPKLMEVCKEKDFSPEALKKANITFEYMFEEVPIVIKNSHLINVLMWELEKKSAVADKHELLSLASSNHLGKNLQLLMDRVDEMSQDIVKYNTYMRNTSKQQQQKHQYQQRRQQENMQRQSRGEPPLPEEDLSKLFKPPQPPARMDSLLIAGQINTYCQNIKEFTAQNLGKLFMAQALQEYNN
ATXN3, sequence (P54252 whole entry): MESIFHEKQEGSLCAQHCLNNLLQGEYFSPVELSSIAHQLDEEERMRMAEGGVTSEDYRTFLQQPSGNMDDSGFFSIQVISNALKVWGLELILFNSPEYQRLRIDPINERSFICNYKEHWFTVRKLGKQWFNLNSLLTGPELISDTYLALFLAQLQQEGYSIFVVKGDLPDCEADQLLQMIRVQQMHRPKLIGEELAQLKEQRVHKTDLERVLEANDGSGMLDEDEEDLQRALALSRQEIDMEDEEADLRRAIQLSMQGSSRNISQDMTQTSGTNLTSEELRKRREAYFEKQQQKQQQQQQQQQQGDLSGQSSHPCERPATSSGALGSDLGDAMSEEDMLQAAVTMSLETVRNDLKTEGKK
OTUB1, sequence (Q96FW1 whole entry): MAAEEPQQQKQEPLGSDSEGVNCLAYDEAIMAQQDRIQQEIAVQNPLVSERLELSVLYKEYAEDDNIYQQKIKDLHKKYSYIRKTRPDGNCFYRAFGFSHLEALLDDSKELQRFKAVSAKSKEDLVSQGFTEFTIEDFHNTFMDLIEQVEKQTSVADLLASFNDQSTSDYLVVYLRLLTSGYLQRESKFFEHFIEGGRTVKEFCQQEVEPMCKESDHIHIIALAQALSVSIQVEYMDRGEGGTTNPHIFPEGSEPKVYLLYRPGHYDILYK
EIF3F, sequence (O00303 whole entry): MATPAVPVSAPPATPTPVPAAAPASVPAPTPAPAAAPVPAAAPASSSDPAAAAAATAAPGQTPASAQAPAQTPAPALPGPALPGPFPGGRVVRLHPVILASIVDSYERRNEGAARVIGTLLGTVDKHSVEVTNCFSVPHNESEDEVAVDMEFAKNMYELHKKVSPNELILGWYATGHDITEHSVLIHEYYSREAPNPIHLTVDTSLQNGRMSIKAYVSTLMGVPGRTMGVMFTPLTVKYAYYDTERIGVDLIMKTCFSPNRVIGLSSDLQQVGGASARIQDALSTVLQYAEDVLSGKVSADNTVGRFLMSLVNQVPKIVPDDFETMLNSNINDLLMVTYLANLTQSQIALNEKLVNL

CN(C)C(=O)c1ccc(CNC(=O)CCl)cc1
log2 ratio of Biotin-Ahx-Ub-VS probe labelling [1]: 0.104
log2 ratio of Biotin-Ahx-Ub-VS probe labelling [2]: -0.0706
log2 ratio of Biotin-Ahx-Ub-VS probe labelling [3]: -2.84 (active)
log2 ratio of Biotin-Ahx-Ub-VS probe labelling [4]: 0.137
log2 ratio of Biotin-Ahx-Ub-VS probe labelling [5]: 0.092
log2 ratio of Biotin-Ahx-Ub-VS probe labelling [6]: 0.248
log2 ratio of Biotin-Ahx-Ub-VS probe labelling [7]: -0.0918
log2 ratio of Biotin-Ahx-Ub-VS probe labelling [8]: -0.365
log2 ratio of Biotin-Ahx-Ub-VS probe labelling [9]: -0.146
